High-throughput results as filed in PubChem.
Luciferase inh = blocks purified firefly luciferase enzyme activity; P08659; purified P. pyralis luciferase, luminescence, biochemical; Potency, µM (series often up to 115 µM), most hits filed as inhibitors; 2.5% of 76,000 active; AID 1347043; further: nearly all actives have a fitted effect of over 65% in size
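Purified 10nM P. pyralis luciferase with 10uM D-luciferin and 10uM ATP in 50mM Tris acetate pH 7.5, 10mM Mg acetate, 0.01% Tween-20, 0.05% BSA. qHTS titration; luminescence read by CCD imager.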
3T3 cytotox = cytotoxic compounds in NIH 3T3 cells | NIH 3T3 viability, CellTiter-Glo ATP luminescence, 48-72 h | Potency, µM (top dose mostly 96.7 µM), without a hit: top-dose activity change, negative = cytotoxicity, usual class: inhibitors | 4.3% of 94,000 active | AID 1345082; further: nearly all actives have a fitted effect of over 55% in size
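Cytotoxicity is measured as loss of cellular ATP: NIH 3T3 cells (400/well) are exposed to compound for 48 or 72 hr at 37 °C, then CellTiter-Glo luminescence is imaged after 10 min at room temperature.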
GPT2 inh = blocks human glutamate pyruvate transaminase 2 | Q8TD30 | Recombinant GPT2, coupled pyruvate oxidase/HRP Amplex Red fluorescence | Potency, µM (highest dose often 57.7 µM), for inactives: at the top dose activity change, negative = inhibition, hits mostly inhibitors | 0.25% of 100,000 active | AID 1671188; further: nearly all actives have a fitted effect of over 60% in size
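Fluorescence of coupled pyruvate oxidase/HRP/Amplex Red system (50uM Amplex, 30 min, dark) reports pyruvate formed by GPT2. Enzyme reaction: 10ng/uL GPT2, 2mM L-alanine, 250uM a-KG, 30 min room temperature, pH 7.5; 50uM AOA control.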
HEK293 tox = cytotoxic compounds in HEK 293 cells. Potency, µM (highest dose often 115 µM), for inactives: at the highest dose activity change, negative = cytotoxicity, most hits filed as inhibitors. HEK 293 viability, ATP luminescence (CellTiter-Glo), 48-72 h. 6.6% of 94,000 active; further: nearly all actives have a fitted effect of over 60% in size
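Cytotoxicity was scored by loss of ATP-coupled luminescence (CellTiter-Glo) in HEK 293 cells. Compound treatment ran 48 or 72 hr at 37 degree Celsius, 5% CO2, 95% humidity.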
hNpr1 antagonist = blocks ANP-stimulated signaling of human Npr1 receptor; Potency, µM (highest dose often 46.3 µM), for inactives: top-dose activity change, negative = inhibition, actives largely listed as inhibitors; P16066; 1.6% of 76,000 active; HEK293 hNpr1 GloSensor cGMP, ANP-stimulated luminescence; calls by dose curve; further: nearly all actives have a fitted effect of over 60% in size
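HEK293 cells stably expressing human Npr1 and cGMP GloSensor pGS-40F, loaded 2 h with 2% GloSensor reagent, given compound 30 min at room temperature. Luminescence read before and 20 min after 0.1 nM hNppA.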
* marks the source's active call; other numbers are inactive results; [ ] = another dose, or the depositor's remark. An excerpt weighted towards active compounds, which were near 10% of everything screened. Unless noted, the call rests on the fitted dose curve; in most records, active means well fitted curve in the direction sought with a large enough effect; inconclusive means small, poorly fitted or top-dose-only effect, or another doubt; inactive means no such curve, though single readings can be large; an effect the other way counts as inactive or inconclusive. On the % scale 0 is the no-effect control and ±100 the full control effect; potency means the concentration at half of the fitted maximal effect.

Screening CN(C)c1ccc(NC(=O)c2cc(-c3ccccc3C(F)(F)F)nc3c2cnn3C)cc1 returned 3T3 cytotox inconclusive and HEK293 tox 25.1µM*.
O=C(c1ccccc1)N1CCN(c2nccc(Nc3ccccc3F)n2)CC1 was read as 3T3 cytotox inconclusive, GPT2 inh -1.6% and HEK293 tox inconclusive.
Screening COc1ccc(CN2CCN(c3ccnc(C)n3)CC2CCO)c(C)c1C (centres undefined) returned Luciferase inh inactive, 3T3 cytotox -13.2%, GPT2 inh -11.8%, HEK293 tox inconclusive and hNpr1 antagonist 4.3%.
For O=C(Nc1ccccc1)N1Cc2[nH]cnc2C[C@H]1c1nc(-c2ccc3c(c2)OCO3)no1 the results were Luciferase inh inconclusive, 3T3 cytotox inconclusive, GPT2 inh -5.8%[88.5 µM], HEK293 tox -26.1%[172 µM] and hNpr1 antagonist -11.1%[70.6 µM].
COCC(=O)N1CCCC1C(=O)N1CCC(c2ccccc2)CC1 (centres undefined) was read as 3T3 cytotox -8.2%, GPT2 inh -1.1% and HEK293 tox -2.9%.
For CC(C)CNc1ccc2c(n1)C(C)(C(=O)NC1CCC(O)CC1)CN(Cc1ccccc1)C2 (centres undefined) the results were Luciferase inh inactive, 3T3 cytotox 44.7µM*, GPT2 inh 0.3%, HEK293 tox inconclusive and hNpr1 antagonist -11.2%.
Screening CC(C)c1ccc(CO)cc1O[C@@H]1O[C@H](CO)[C@@H](O)[C@H](O)[C@H]1O returned GPT2 inh inactive.
`N#Cc1cccc(CN2CC3(COCC(=O)N(Cc4cccc(OC(F)(F)F)c4)C3)C2)c1` gave Luciferase inh inactive, 3T3 cytotox 28.2µM*, GPT2 inh 1.0%, HEK293 tox inconclusive and hNpr1 antagonist -7.1%.
`Cc1ccc(CN2CCN(c3nc(C)ccc3C#N)CC2CCO)cc1` (centres undefined) gave Luciferase inh inactive, 3T3 cytotox -26.3%, GPT2 inh inactive, HEK293 tox inconclusive and hNpr1 antagonist -3.1%.
For CC(=O)N1CCCCC1c1nc(CCOc2ccc(F)cc2)no1 (centres undefined) the results were 3T3 cytotox -9.2%, GPT2 inh -0.8% and HEK293 tox inactive.
Screening COc1ccc(-c2cccc(C(=O)N3CCC(NC(=O)Nc4ccccc4)CC3)c2)nn1 returned 3T3 cytotox -26.4% and HEK293 tox -21.5%.
Screening CNC(=O)C1CCN(c2nccc(Nc3ccc(C)cc3)n2)CC1 returned 3T3 cytotox inconclusive, GPT2 inh -19.2%[88.5 µM] and HEK293 tox inconclusive.
Screening O=C(Cc1ccc(F)cc1)N1CCC2(CC1)Cc1ccccc1NC2=O returned Luciferase inh inactive, 3T3 cytotox -6.8%, GPT2 inh 0.9%, HEK293 tox 0.0% and hNpr1 antagonist inconclusive.
`O=C(NCC1CC1)c1ccc2nnc(-c3ccc(Cl)cc3)n2c1` gave 3T3 cytotox inconclusive, GPT2 inh 4.0%[88.5 µM] and HEK293 tox -26.6%[172 µM].
`Cc1ccc(Nc2ccnc(N3CCC(N[S+](=O)([O-])c4cccs4)CC3)n2)cc1` gave 3T3 cytotox 35.5µM*, GPT2 inh 3.3% and HEK293 tox 22.4µM*.
Screening Cc1nc(-c2ccccc2)n(CC(=O)Nc2cccc(C#N)c2)c(=O)c1CCO returned Luciferase inh inactive, 3T3 cytotox inconclusive, GPT2 inh inactive, HEK293 tox 39.8µM* and hNpr1 antagonist -21.3%.
Screening CCOCC(=O)N1CCc2nc3cc(-c4ccc(OC)cc4)[nH]n3c(=O)c2C1 returned Luciferase inh inconclusive, 3T3 cytotox inconclusive, GPT2 inh inactive, HEK293 tox inconclusive and hNpr1 antagonist -7.1%.
For COc1ccc(-c2cn3cc(C(=O)NC4CC4)nc3s2)cc1 the results were 3T3 cytotox inconclusive, GPT2 inh inactive and HEK293 tox inconclusive.
CCCCCNC(=O)CC(c1cccc(OC)c1OC)c1c[nH]c2c(CC)cccc12 (centres undefined) was read as Luciferase inh inactive, 3T3 cytotox inconclusive, GPT2 inh inactive, HEK293 tox 44.7µM* and hNpr1 antagonist 0.5%.
`CCOc1nccn2c(-c3ccc(CNc4ccc(OC)nc4)cc3)cnc12` gave Luciferase inh 22.4µM*, 3T3 cytotox inconclusive, GPT2 inh inconclusive, HEK293 tox inconclusive and hNpr1 antagonist -13.8%[70.6 µM].
COCCNC(=O)c1cc(-c2cccc(C(F)(F)F)c2)c2cccn2n1 was read as 3T3 cytotox inconclusive, GPT2 inh -2.1% and HEK293 tox 31.6µM*.
`Oc1ccccc1CN1CCOC[C@H]1c1ncc(-c2ccccc2)[nH]1` gave Luciferase inh inactive, 3T3 cytotox 100µM*, GPT2 inh 1.1%[88.5 µM], HEK293 tox inconclusive and hNpr1 antagonist -16.3%[70.6 µM].
Screening COc1ccc(CN2C[C@H]3CN(Cc4ccc(Cl)cc4)CCN3C2=O)cc1 returned Luciferase inh inactive, 3T3 cytotox inconclusive, GPT2 inh -12.9%[88.5 µM], HEK293 tox 70.8µM* and hNpr1 antagonist inconclusive.
Screening O=C(Cc1ccc(Cl)cc1)N1CCC(c2n[nH]c(=O)n2-c2ccccc2)CC1 returned Luciferase inh inactive, 3T3 cytotox 31.6µM*, GPT2 inh 0.4%, HEK293 tox -1.9% and hNpr1 antagonist 10.4%.
O=C(c1ccccc1F)N1CCC2(CC1)Cc1ccccc1NC2=O was read as Luciferase inh inactive, 3T3 cytotox inconclusive, GPT2 inh inactive, HEK293 tox 50.1µM* and hNpr1 antagonist 0.0%.
FC(F)(F)c1cccc(-c2cc(-c3cccnc3)c3cncn3c2)c1 was read as Luciferase inh inactive, 3T3 cytotox inconclusive, GPT2 inh -4.5%[88.5 µM], HEK293 tox inconclusive and hNpr1 antagonist -17.4%[70.6 µM].
O=C(NCCNC(=O)C1CCCC1)c1cccc(-c2ccsc2)c1 was read as 3T3 cytotox inconclusive, GPT2 inh -1.1%[88.5 µM] and HEK293 tox 79.4µM*.
`COc1ccccc1-c1noc(CCC(=O)N2CCC(Cc3noc(C)n3)CC2)n1` gave Luciferase inh inactive, 3T3 cytotox -20.4%, GPT2 inh 3.5%, HEK293 tox -24.7% and hNpr1 antagonist -1.8%.
